Experimental data: PubChem BioAssay AID1220 (Sanford-Burnham Center for Chemical Genomics, 2008)
The whole screen tested about 190,000 compounds, of which about 1,300 (0.68%) were called active. What follows is part of a selection rich in actives, with near analogues and random picks from the rest. Unmarked numbers belong to inactive results. Cut-off read from the data, not from the text of the source: active = inhibition above about 50%; inactive = the rest.

These compounds were tested against Mannose-6-phosphate isomerase (Homo sapiens) (UniProt P34949) (assay: human PMI inhibitors, high substrate, primary screen, biochemical, fluorescence intensity, high mannose 6-phosphate (AID 1220)). Conditions: recombinant PMI enzyme, coupled fluorescence intensity; at 20 µM; active compounds read high.
Sequence of Mannose-6-phosphate isomerase (Homo sapiens) (P34949 whole entry, looked up): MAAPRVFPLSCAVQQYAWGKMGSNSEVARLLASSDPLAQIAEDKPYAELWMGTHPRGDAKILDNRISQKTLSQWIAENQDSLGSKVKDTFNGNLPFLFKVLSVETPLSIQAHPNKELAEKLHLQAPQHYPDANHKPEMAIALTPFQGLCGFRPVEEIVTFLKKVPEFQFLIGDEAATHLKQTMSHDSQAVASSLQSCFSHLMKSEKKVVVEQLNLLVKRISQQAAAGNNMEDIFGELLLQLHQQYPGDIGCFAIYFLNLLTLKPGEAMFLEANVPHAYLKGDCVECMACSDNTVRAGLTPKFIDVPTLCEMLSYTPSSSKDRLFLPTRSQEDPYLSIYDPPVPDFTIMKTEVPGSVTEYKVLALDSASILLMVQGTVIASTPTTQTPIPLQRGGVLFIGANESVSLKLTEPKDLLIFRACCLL

Row | Structure (SMILES) | inhibition
1 | Cc1cc(F)ccc1NCc1cc2c(cc1[N+](=O)[O-])OCO2 | 37.6%
2 | O=C(COC(=O)Cc1ccccc1[N+](=O)[O-])NCC1CCCCC1 | -5.7%
3 | O=[N+]([O-])c1cccc(-c2nc(N3CCOCC3)c3ccccc3n2)c1 | -8.1%
4 | COc1ccc2nc(N3CCC(O)CC3)c(C#N)cc2c1 | 51.2% (active)
5 | Cc1nn(C)cc1C1C(C#N)=C(N)N(c2cccnc2)C2=C1C(=O)CCC2 (centres undefined) | 28.3%
6 | COCCNC(=O)NC(=O)CN1CCCc2ccccc21 | 6.7%
7 | Cc1ccc(N2C(N)=C(C#N)C(c3cccs3)C3=C2CC(C)(C)CC3=O)cc1 (centres undefined) | 8.2%
8 | COc1ccc(CC(=O)Nc2ccccc2N2CCOCC2)cc1OC | -2.2%
9 | CCCCOc1ccc(Cc2c(COCC)[nH]c(=S)[nH]c2=O)cc1 | -4.9%
10 | O=[N+]([O-])c1ccc(COc2cccc(CNc3ccc(F)cc3)c2)cc1 | -3.6%
11 | CC1=C(C(=O)Nc2ccccc2)C(c2cccs2)NC(=O)N1 (centres undefined) | -0.7%
12 | Cc1c(O)c(CN2CCCCC2)cc2c1oc(=O)c1ccccc12 | 1.8%
13 | CC(=O)OCCCNc1cc(Sc2ccc(Cl)cc2)c2nonc2c1[N+](=O)[O-] | 56.3% (active)
14 | CNC[C@H](O)c1ccc(O)c(O)c1 | 59% (active)
15 | CCOC(=O)C1(C)C=C(Nc2ccc(O)cc2)C(=O)N1c1ccc(O)cc1 (centres undefined) | 58.5% (active)
16 | C[n+]1ccc(/C=C/c2ccccc2O)c2ccccc21 | 12.7%
17 | Cc1nc2n(n1)C(O)c1cc([N+](=O)[O-])ccc1S2 (centres undefined) | 7.3%
18 | CC1=CC(C)(C)Nc2ccc(OC(=O)c3cccnc3)cc21 | 16%
19 | COc1ccc(S(=O)(=O)NCCCCNS(=O)(=O)c2ccc(OC)cc2)cc1 | 1.1%
20 | COc1ccc2[nH]c(=O)c(CNc3ccc(C)c(C)c3)cc2c1 | 48.9%
21 | COc1ccc(-c2nnc3ccc(SCC(=O)N4CCOCC4)nn23)cc1 | -2.8%
22 | c1ccc(NC2=Nc3cccc4cccc2c34)cc1 | 9.8%
23 | C=CCNc1cc(N2CCCC2)ccc1[N+](=O)[O-] | 51.8% (active)
24 | COc1ccc(N2C(=O)CSC(c3ccccc3)C2=O)cc1 (centres undefined) | 4.1%
25 | O=C(Nc1ccc(N2CCCCCC2)cc1)c1ccccc1Cl | 27.3%

Row | Structure (SMILES) | inhibition
26 | Cc1ccc(CN(Cc2cc3cc4c(cc3[nH]c2=O)OCCO4)Cc2nnnn2Cc2ccco2)cc1 | 17.2%
27 | COC(=O)/C(=C1/Oc2ccc(C)cc2S1)C(F)(F)F | 1.2%
28 | Cc1ccc(CN2CCN(/N=C/c3ccc(Cl)c([N+](=O)[O-])c3)CC2)cc1 | 15.3%
29 | Cc1ccc(NC2=C/C(=N/S(=O)(=O)c3cccs3)c3ccccc3C2=O)cc1 | 47.9%
30 | CC(=O)Nc1ccc(NC2=C/C(=N/S(=O)(=O)c3cccs3)c3ccccc3C2=O)cc1 | 54.1% (active)
31 | COC(=O)C1=C2SC(C)C(=O)N2C(N)=C(C#N)C1c1ccc(OC)c(OC)c1 (centres undefined) | 51.3% (active)
32 | CCOc1ccc(NC(=O)CSc2n[nH]c(=O)n2-c2ccccc2)cc1 | 6.5%
33 | NS(=O)(=O)c1ccc(C(=O)O)cc1 | -8%
34 | CC(=O)OCCNc1cc(SCc2ccco2)c2nonc2c1[N+](=O)[O-] | 45.7%
35 | N=C(N)Cc1ccccc1Sc1ccccc1 | -7.9%
36 | CCC(C)NC(=O)C1CCCCN1S(=O)(=O)c1ccc(F)cc1 (centres undefined) | -2.3%
37 | COc1ccc(/C(C)=N/NC(=O)C2CC2)cc1 | -2.9%
38 | COc1cc(CNc2ccc(N3CCCC3)cc2)ccc1OCc1ccccc1 | 71.5% (active)
39 | CC(C)C(=O)NC(c1ccco1)c1c(O)ccc2ccccc12 (centres undefined) | 56.9% (active)
40 | Cc1cc(=O)oc(C)c1C(=O)OCC(=O)c1ccc(Cl)c(Cl)c1 | 3.4%
41 | CCC(=O)NC(c1ccccc1OC)c1ccc2cccnc2c1O (centres undefined) | 50.2% (active)
42 | COc1cc(/C=N/NC(=O)C(Cc2c[nH]c3ccccc23)NC(=O)OCC(C)C)cc([N+](=O)[O-])c1OCc1ccccc1 (centres undefined) | 53.6% (active)
43 | CC1CCN(CC(=O)Nc2sc3c(c2C#N)CCC3)CC1 | -6.5%
44 | O=C(O)C1=C[C@H](c2ccccc2)C[C@H](OCc2ccc(CO)cc2)O1 | 2.2%
45 | O=C(/C=C/c1ccoc1)c1ccccc1O | 17.9%
46 | CSc1cccc(NC(=O)C2CCN(S(C)(=O)=O)CC2)c1 | 5.6%
47 | Cc1nc(NCC2CC2)c2nnn(Cc3ccccc3)c2n1 | 59.2% (active)
48 | CN(C(=O)c1c(Br)cnn1C)C12CC3CC(CC(C3)C1)C2 | -2.3%
49 | CCn1c(SCC(=O)Nc2cc(OC)c(OC)c(OC)c2)nnc1-c1cccs1 | 0.1%
50 | COC(=O)c1c(O)c2c([nH]c1=O)CCCC2 | -0.6%

Row | Structure (SMILES) | inhibition
51 | Cc1ccc(C(=O)NCc2ccccc2)cc1Br | 12.6%
52 | CCOc1ccc(C(=O)CC(Sc2ccc(C)cc2)C(=O)O)cc1 (centres undefined) | -4%
53 | CCC1(CC)C(=O)N=C2c3ccccc3C(=O)N21 | -2.6%
54 | CC(=O)Nc1c([N+](=O)[O-])cc2[nH]c(=O)[nH]c2c1[N+](=O)[O-] | 56.9% (active)
55 | COC(=O)C1=C(C)NC(C)=C([N+](=O)[O-])C1c1ccccc1C(F)(F)F (centres undefined) | -0.9%
56 | CCc1ccc(C2=NN(S(C)(=O)=O)C(c3cccs3)C2)cc1 (centres undefined) | 3.7%
57 | COc1ccc2c(c1)CC/C(=C\c1ccc(OC)c(Cn3cccn3)c1)C2=O | 21.7%
58 | COc1ccc(NS(=O)(=O)c2cc(NC(=O)Cn3cnc4c3c(=O)n(C)c(=O)n4C)ccc2C)cc1 | 8.9%
59 | COc1cc(OC)cc(C(=O)OCC(=O)Nc2ccc(N3CCCCC3)cc2)c1 | -11.3%
60 | Cc1ccc(C=Nc2cccnc2N)cc1 | 63.2% (active)
61 | COc1ccc(O)c(C=Nc2cc(C)on2)c1 | 23.9%
62 | CCN(CC)c1ccc(/C=N/N2CCOCC2)c(O)c1 | 53.7% (active)
63 | COc1ccc(-c2cccc(C(=O)NCC(=O)O)c2)cc1 | 2.2%
64 | COc1ccc(C2C(C(C)=O)=C(O)C(=O)N2CCCn2ccnc2)cc1 (centres undefined) | -4%
65 | COc1cc(OC)c(-c2nnc3n(CCc4ccccc4)c(=O)c4ccccc4n23)cc1OC | 10.4%
66 | CCOC(=O)/C(C#N)=C\c1ccc(OC)c(OC)c1 | -3.6%
67 | CCN(CC)C(=O)CSc1nc2ccccc2c(=O)n1OC | 4.5%
68 | O=C(O)c1ccccc1SCC(=O)N1CCc2ccccc21 | -1.8%
69 | CCN(CC)c1ccc(/C=N/NC(=S)NC)c(O)c1 | 21.9%
70 | O=C(CC1(O)C(=O)N(Cc2cccc3ccccc23)c2ccccc21)c1cccnc1 (centres undefined) | 2.3%
71 | CS(=O)(=O)N1CCN(Cc2ccc([N+](=O)[O-])cc2)CC1 | 11.9%
72 | CCOC(=O)C1=C(c2ccccc2)NC(SC)=C(C#N)C1c1cccnc1 (centres undefined) | 3.3%
73 | O=C(NCc1ccccn1)C(=O)NCC(c1ccco1)N1CCOCC1 (centres undefined) | -8.8%
74 | CC(C)CCNC(=O)C(c1ccc(O)cc1)N(Cc1cccs1)C(=O)C1COc2ccccc2O1 (centres undefined) | 9.3%
75 | COc1ccc(/C=N/Nc2nonc2N)cc1OC | -6.6%

Row | Structure (SMILES) | inhibition
76 | O=C(NCc1ccccc1)C1=C[C@@H](c2ccc(Br)cc2)C[C@@H](OCc2ccc(CO)cc2)O1 | 55.2% (active)
77 | COC(=O)c1c(-c2ccccc2)csc1NC(=O)C1CC=CCC1C(=O)O (centres undefined) | -0.2%
78 | Cc1nn(-c2ccccn2)c2c1C(=O)C(Br)CC2 (centres undefined) | 72.9% (active)
79 | CCC(C)NC(=O)CO/N=C/c1ccc(C(=O)OC)cc1 (centres undefined) | 23.9%
80 | CCCCn1c2nc3ccccc3nc2c2c(=O)n(CCC(C)C)cnc21 | -12.9%
81 | c1ccc(-c2nc3ccccc3[nH]2)nc1 | 15.7%
82 | CC1=C/C(=N\OC(=O)/C=C/c2ccccc2)C(C)=CC1=O | 8.4%
83 | CCCn1c(O)c(CN2CCCCC2)c(C)c(C#N)c1=O | 57.4% (active)
84 | COC(=O)COc1c(Cl)cc(Cl)c2ccc(C)nc12 | 10.1%
85 | CC1CCC(C(C)C)C(OCC[N+](C)(C)C)C1 (centres undefined) | 8.9%
86 | CCN(CC)C(=O)c1ccc2c(c1[N+](=O)[O-])C(=O)c1ccccc1C2=O | 29.5%
87 | CC1=CCC2COC(c3ccc[n+](Cc4ccccc4)c3)C1C2 (centres undefined) | 43.6%
88 | O=c1cc(N2CCOCC2)c2ccccc2o1 | 4.1%
89 | CC(/C=N/NC(=O)c1cc(-c2ccccc2)nc2ccccc12)=C\c1ccco1 | 63.2% (active)
90 | O=C(CN1C(=O)C2C3C=CC(C3)C2C1=O)NCc1ccco1 (centres undefined) | 57% (active)
91 | O=C(NCc1ccco1)/C(=C/C=C/c1ccccc1)NC(=O)c1ccco1 | 6%
92 | CCN(CC)S(=O)(=O)c1cccc(NC(=O)c2cc(=O)[nH]c3ccccc23)c1 | 4.5%
93 | Cc1ccc2nc(/C(C#N)=C\c3ccc(N4CCOCC4)o3)[nH]c2c1 | 59.9% (active)
94 | COCCNc1c(-c2ccc(OC)cc2)nc2ccc(Cl)cn12 | -8.6%
95 | CCOC(=O)C1Sc2ccccc2NC1=O (centres undefined) | 36.5%
96 | O=S(=O)(Nc1nc2ccccc2nc1Cl)c1ccccc1 | -6.6%
97 | CC(C)NC1=C(Cl)C(=O)c2ccccc2C1=O | -32%
98 | COCCOCCn1c(CCCO)nc2ccccc21 | -2.6%
99 | COc1ccc(S(=O)(=O)N2CCOC2CNC(=O)C(=O)NCCc2ccc(OC)c(OC)c2)cc1C (centres undefined) | 52.2% (active)
